These results are taken from PubChem BioAssay.

The source made the active and inactive calls.

The nature of test [1]: binders of probe aFSTL3 on microarray, primary screen, stem cell growth factor project, biochemical, small-molecule microarray, fluorescence 635/667 (AID 1064).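 Also: measures binding of the biotinylated anti-FSTL3 antibody to printed compounds.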 The following applies: higher = more signal.
A short description of test [2]: binders from COS7 lysate, DM2A8 probe, primary screen, torsin A project, cell lysate, small-molecule microarray, fluorescence 635/667 (AID 1065). The following applies: higher = more signal, COS7 lysate expressing mutant human TOR1A.
Test [3] in a line: binders of probe aFGF2 on microarray, primary screen, stem cell growth factor project, biochemical, small-molecule microarray, fluorescence 635/667 (AID 1067).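 Also: measures binding of biotinylated aFGF2 protein to printed compounds on slides; z-score merges feature fluorescence and signal-to-noise across triplicate slides.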 As to conditions: higher = more signal.
A short description of test [4]: binders of probe aFGF10 on microarray, primary screen, stem cell growth factor project, biochemical, small-molecule microarray, fluorescence 635/667 (AID 1071).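 Also: score merges 667 nm spot intensity and signal to noise from triplicate slides.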 The following applies: higher = more signal.
In test [5] the target is Neurogenic locus notch homolog protein 2 (Homo sapiens) (UniProt Q04721). The experiment in a line: Notch2 binders on small-molecule microarrays, primary screen, biochemical, small-molecule microarray, 635 nm fluorescence, stem cell growth factors (AID 1073). As to conditions: Notch2 binding, higher = more signal.
Test [6] deals with Pro-neuregulin-1, membrane-bound isoform (Homo sapiens) (UniProt Q02297). The experiment in a line: NRG1 binders on small-molecule microarrays, primary screen, psychiatric disease protein project, biochemical, small-molecule microarray, fluorescence 635/667 (AID 1075).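 Also: score combines 667 nm spot fluorescence with signal to noise.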 The following applies: NRG1 binding, 635 nm fluorescence, higher = more signal.
The subject of test [7] is Neuregulin-1 EGF-like domain. Nature of the test: binders of neuregulin-1 EGF-like domain, primary screen, biochemical, small-molecule microarray, 635 nm fluorescence (AID 1081).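 Also: binding of the protein to compounds printed on small-molecule microarray slides.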 The following applies: small-molecule microarray binding, higher = more signal.
Test [8] is described as follows: FRG1 promoter luciferase signal modulators, primary screen, FRG1 inhibition for FSHD, cell-based, C2C12 myotubes, firefly/Renilla luciferase, luminescence (AID 1084). The following applies: higher = more signal, called active from +8 up or from −8 down.
The nature of test [9]: binders of probe aFST on microarray, primary screen, stem cell growth factor project, biochemical, small-molecule microarray, fluorescence 635/667 (AID 1086).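 Also: score merges 667 nm fluorescence with signal-to-noise of each printed compound spot.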 The following applies: higher = more signal.
The nature of test [10]: binders of probe aHhip on microarray, primary screen, stem cell growth factor project, biochemical, small-molecule microarray, fluorescence 635/667 (AID 1087).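 Also: score merges spot fluorescence at 667nm with spot signal to noise ratio.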 As to conditions: higher = more signal.

Sequence of Pro-neuregulin-1, membrane-bound isoform (Homo sapiens) (Q02297 whole entry, looked up, the tested form may be a part, canonical isoform): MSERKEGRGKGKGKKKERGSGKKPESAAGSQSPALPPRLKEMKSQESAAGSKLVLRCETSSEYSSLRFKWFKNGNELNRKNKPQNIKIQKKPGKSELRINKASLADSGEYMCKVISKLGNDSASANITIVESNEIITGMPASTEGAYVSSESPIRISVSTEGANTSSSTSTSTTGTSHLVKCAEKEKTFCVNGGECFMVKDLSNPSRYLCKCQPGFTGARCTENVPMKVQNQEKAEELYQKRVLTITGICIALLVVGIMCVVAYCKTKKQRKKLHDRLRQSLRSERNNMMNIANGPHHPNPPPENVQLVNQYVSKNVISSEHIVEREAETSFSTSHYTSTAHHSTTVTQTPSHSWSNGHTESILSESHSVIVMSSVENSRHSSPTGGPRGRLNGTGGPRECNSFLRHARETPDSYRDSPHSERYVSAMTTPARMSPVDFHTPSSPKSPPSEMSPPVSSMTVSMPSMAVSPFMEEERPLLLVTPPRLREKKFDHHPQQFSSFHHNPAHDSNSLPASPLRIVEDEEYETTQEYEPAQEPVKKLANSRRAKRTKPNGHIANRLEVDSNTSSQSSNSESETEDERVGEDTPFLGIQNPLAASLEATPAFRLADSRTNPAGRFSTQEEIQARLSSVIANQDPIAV
Sequence of Neurogenic locus notch homolog protein 2 (Homo sapiens) (Q04721 whole entry, looked up, canonical isoform): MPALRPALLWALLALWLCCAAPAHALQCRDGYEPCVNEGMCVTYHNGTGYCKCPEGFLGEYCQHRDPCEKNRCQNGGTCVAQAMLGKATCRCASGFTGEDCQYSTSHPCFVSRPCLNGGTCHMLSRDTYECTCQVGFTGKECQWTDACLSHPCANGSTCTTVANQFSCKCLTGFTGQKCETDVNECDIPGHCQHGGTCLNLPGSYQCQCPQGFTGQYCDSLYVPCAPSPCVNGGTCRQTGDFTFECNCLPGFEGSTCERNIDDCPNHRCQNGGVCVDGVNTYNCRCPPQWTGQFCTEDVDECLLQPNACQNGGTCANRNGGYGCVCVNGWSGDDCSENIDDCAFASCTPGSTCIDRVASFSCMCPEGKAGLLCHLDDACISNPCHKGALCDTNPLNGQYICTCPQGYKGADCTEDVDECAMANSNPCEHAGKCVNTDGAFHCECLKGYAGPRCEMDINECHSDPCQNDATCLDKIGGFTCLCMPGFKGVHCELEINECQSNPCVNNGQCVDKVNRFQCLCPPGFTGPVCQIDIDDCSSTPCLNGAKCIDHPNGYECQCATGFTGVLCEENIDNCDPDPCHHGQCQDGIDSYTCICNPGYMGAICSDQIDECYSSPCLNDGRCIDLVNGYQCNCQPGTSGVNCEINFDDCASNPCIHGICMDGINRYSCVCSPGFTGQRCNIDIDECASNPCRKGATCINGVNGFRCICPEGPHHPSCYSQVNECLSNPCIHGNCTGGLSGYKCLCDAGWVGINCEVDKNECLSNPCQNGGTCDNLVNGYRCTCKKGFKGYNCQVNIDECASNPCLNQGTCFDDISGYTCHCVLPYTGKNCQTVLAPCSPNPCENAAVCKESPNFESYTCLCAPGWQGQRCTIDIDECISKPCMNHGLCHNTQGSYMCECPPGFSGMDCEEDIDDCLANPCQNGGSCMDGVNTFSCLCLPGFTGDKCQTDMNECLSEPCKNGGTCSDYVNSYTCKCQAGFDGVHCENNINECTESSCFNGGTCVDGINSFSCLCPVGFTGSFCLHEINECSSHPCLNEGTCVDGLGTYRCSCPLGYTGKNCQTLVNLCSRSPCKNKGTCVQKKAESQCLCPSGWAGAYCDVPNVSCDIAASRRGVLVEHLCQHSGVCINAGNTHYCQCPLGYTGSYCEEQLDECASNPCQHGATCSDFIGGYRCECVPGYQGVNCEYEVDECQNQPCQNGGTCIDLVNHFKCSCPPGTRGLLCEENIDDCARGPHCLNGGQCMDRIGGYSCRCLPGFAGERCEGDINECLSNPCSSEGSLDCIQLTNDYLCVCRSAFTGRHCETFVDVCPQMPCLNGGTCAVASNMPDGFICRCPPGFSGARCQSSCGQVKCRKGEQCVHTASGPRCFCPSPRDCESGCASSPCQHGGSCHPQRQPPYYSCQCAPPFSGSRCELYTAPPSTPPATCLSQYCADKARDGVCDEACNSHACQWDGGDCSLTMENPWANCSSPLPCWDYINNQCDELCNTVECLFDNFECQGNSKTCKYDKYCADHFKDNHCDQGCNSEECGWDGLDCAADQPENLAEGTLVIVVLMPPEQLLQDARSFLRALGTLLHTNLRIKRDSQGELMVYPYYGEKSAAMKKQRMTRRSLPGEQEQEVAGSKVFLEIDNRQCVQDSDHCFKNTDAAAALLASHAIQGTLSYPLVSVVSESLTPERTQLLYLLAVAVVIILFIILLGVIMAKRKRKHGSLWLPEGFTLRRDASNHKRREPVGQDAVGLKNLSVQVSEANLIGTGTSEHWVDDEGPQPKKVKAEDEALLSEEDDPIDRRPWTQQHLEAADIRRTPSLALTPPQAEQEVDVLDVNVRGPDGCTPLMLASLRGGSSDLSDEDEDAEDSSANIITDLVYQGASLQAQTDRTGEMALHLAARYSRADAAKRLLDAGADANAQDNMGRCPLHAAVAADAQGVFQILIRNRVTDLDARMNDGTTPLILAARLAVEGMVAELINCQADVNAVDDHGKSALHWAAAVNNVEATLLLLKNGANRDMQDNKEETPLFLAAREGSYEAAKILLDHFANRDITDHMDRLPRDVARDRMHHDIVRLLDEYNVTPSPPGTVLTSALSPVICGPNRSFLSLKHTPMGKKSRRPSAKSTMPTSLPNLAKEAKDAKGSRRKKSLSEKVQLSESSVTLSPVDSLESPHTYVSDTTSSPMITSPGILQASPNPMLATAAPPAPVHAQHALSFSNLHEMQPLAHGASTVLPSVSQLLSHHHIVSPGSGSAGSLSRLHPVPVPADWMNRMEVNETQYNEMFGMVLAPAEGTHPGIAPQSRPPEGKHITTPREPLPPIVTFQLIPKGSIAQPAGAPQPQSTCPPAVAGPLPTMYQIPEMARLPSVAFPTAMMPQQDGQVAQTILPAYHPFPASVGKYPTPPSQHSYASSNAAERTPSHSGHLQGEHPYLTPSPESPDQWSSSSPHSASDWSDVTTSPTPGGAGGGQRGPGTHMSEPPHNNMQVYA

As for `N#Cc1ccc(NN2C(C(O)CCc3ccccc3)C=CC3C(=O)N(c4ccccc4)C(=O)C32)cc1` (stereo not given), the composite z-score in [1] is 0.681; in test [2], 0.936; in test [3], 0.078; in test [4], -0.0011; in test [5], 1.62; in test [6], 1.17. In addition, the values for the composite z-score in [7], in test [9] and in test [10] were 1, 1.02 and -0.177, respectively. In addition, the z-score in test [8] was -1.22 (inactive).
`C/C(=N\O)C(=O)NCCCCCNC(=O)OCc1ccccc1`: the composite z-score in [1] is -0.286; in test [2], 0.135; in [3], -0.0711; in test [4], 0.418; in test [5], 0.475; in test [6] it was 0.0391. Further, the results for the composite z-score in test [7], in test [9] and in test [10] were 0.619, 0.271 and -0.226, respectively. Further, the z-score in test [8] is 0.725 (inactive).
Regarding `CO[C@@H]1COC(=O)CC=C[C@@H](C)[C@H](OC)COC(=O)CC=C[C@H]1C`, the composite z-score in test [1] is -0.762; in test [2], 1.22; in test [3], -0.14; in test [4], -0.228; in test [5] it was -0.541; in test [6], -0.503. Also, the results for the composite z-score in test [7], in test [9] and in [10] were -0.366, 0.169 and -0.16, respectively. Moreover, the z-score in [8] is 0.211 (inactive).
For `CCN1C(C)=C(C(=O)OC)[C@@H](c2ccccc2)N2C(=O)[C@@]3(C(=O)OC)O[C@@]12[C@@H]1C(=O)N(C)C(=O)[C@@H]13`, the composite z-score is -0.217 in test [1]; 0.139 in test [2]; -0.0125 in test [3]; 0.735 in test [4]; 0.949 in [5]; 0.825 in test [6]. Further, the composite z-score is 1.18 in test [7], 0.264 in [9] and -0.0994 in test [10]. In test [8], the z-score was -1.36 (inactive).
On to `CCC(=O)[C@]12O[C@@]3([C@@H]4C(=O)OCC[C@@H]41)N(Cc1ccccc1)C(C)=C(C(=O)OC)[C@@H](c1ccccc1)N3C2=O`, for which the composite z-score is 0.232 in [1]; -0.289 in test [2]; -0.163 in test [3]; -0.133 in test [4]; -0.333 in test [5]; -0.0829 in test [6]. Also, the composite z-score in test [7] was -0.814; in [9], -0.348; in test [10], -0.134. Moreover, the z-score in [8] was -0.0144 (inactive).
With `COCCOC(=O)N1C(=O)[C@@]2(c3cc(C#CCNC(N)=O)ccc31)[C@H](c1ccc(OCCO)cc1)N1[C@H](c3ccccc3)[C@H](c3ccccc3)OC(=O)[C@H]1[C@@H]2C(=O)N1CCCCCCC1`, the composite z-score in test [1] is 2.75; in test [2] it was 0.0698; in [3], 0.128; in test [4], 0.209; in [5] it was 0.315; in test [6] it was -0.0446. In addition, the composite z-score was -0.116 in test [7], 1.46 in test [9] and 0.167 in test [10]. Also, the z-score in [8] was -0.271 (inactive).
As for `C=CCOC(=O)[C@@H]1[C@H]2C(=O)O[C@H](c3ccccc3)[C@H](c3ccccc3)N2[C@H](c2ccc(OCCOC(=O)[C@H]3C[C@H]4C(=O)N[C@@H](CCCCNC(C)=O)C(=O)N4[C@H]3c3ccc(O)cc3)cc2)[C@@]12C(=O)Nc1ccc(I)cc12`, the composite z-score in test [1] is -0.583; in test [2], 0.242; in test [3] it was 0.0435; in test [4], 0.536; in test [5] it was 0.5; in test [6] it was 1.24. In addition, the composite z-score in test [7] was 1.17; in test [9] it was -0.0007; in test [10], 0.158. In test [8], the z-score is 0.46 (inactive).
Consider `O=C1O[C@H](c2ccccc2)[C@H](c2ccccc2)N2[C@H]1[C@@H](C(=O)Nc1nc3ccccc3s1)[C@]1(C(=O)Nc3ccc(C#CC4(O)CCCCCC4)cc31)[C@H]2c1ccc(O)cc1`, for which the composite z-score was -0.299 in [1]; -0.0427 in test [2]; -0.0407 in test [3]; 0.443 in [4]; 1.34 in test [5]; 1.8 in [6]. Moreover, the composite z-score in test [7] was 1.14; in test [9], 0.668; in test [10], 0.0623. In [8], the z-score was 0.36 (inactive).
As for `Cc1ccc(S(=O)(=O)N2[C@@H](c3ccccc3)C(C(=O)O)=CC[C@H]2c2ccccc2)cc1`, the composite z-score in test [1] was -0.0332; in test [2], -0.0906; in [3], -0.0502; in test [4], 0.693; in [5] it was 1.44; in test [6] it was 1.06. Also, the composite z-score was found to be 1.38 in test [7], 0.273 in [9] and 0.0854 in [10]. For the same compound, the z-score in test [8] was -2.89 (inactive).
As to `O=C1NC(=O)C2C1C=CC(C(O)C=Cc1ccc([N+](=O)[O-])cc1)N2Nc1ccccn1` (stereo not given), the composite z-score is -0.273 in test [1]; 0.224 in test [2]; 0.102 in [3]; 0.212 in [4]; 1.15 in test [5]; -0.0777 in [6]. Besides, the composite z-score in test [7] is 0.966; in test [9] it was -0.199; in [10] it was -0.226. The z-score in [8] is 0.126 (inactive).
Turning to `C=CC[C@]1(C(N)=O)N=C(c2ccc(OCCCO)cc2)O[C@H]1c1ccccc1CN=[N+]=[N-]`, the composite z-score in test [1] was 1.12; in test [2] it was 1.36; in test [3] it was -0.0881; in test [4], -0.333; in test [5] it was 0.0233; in test [6] it was 1.87. Moreover, the composite z-score in test [7] is 1.34; in test [9], 0.326; in test [10], -0.0994. Besides, the z-score in [8] is 1.2 (inactive).
`CC[C@@H]1C=C(C(=O)O)[C@H](c2ccccc2)N1S(=O)(=O)c1ccc([N+](=O)[O-])cc1`: the composite z-score in test [1] was 0.0455; in test [2], -0.0271; in [3], -0.0669; in [4] it was 0.223; in [5], 0.989; in test [6], 1.86. Also, the results for the composite z-score in [7], in [9] and in test [10] were 1.08, 0.13 and -0.0831, respectively. The z-score in test [8] was -2.22 (inactive).
Regarding `C=CCc1cccc([C@H]2N[C@H](C(=O)O)CC[C@@H]2C)c1`, the composite z-score in test [1] was -0.746; in test [2] it was 0.604; in test [3], -0.221; in [4], 0.502; in test [5] it was -0.441; in [6] it was -0.0316. Also, the values for the composite z-score in [7], in [9] and in [10] were 0.519, -0.099 and 0.122, respectively. For the same compound, the z-score in test [8] was -0.204 (inactive).
Regarding `O=C(CS)NCCCCCCNC(=O)[C@@H]1C[C@@H]2C(=O)N[C@@H](Cc3ccccc3)C(=O)N2[C@@H]1c1ccc(O)cc1`, the composite z-score in test [1] was 0.0737; in [2] it was 1.09; in test [3] it was -0.083; in test [4] it was 0.922; in test [5], 0.412; in test [6], 1.23. The results for the composite z-score in test [7], in test [9] and in test [10] were 1.41, 0.245 and 0.0373, respectively. In [8], the z-score was 1.21 (inactive).
As for `COc1cc(CO)cc(I)c1O[C@H]1C=C(C(=O)NCCO)C[C@@H](N(CC2CCCCC2)C(=O)c2cc3ccccc3oc2=O)[C@@H]1O`, the composite z-score in test [1] was -0.336; in [2], -0.0516; in test [3] it was -0.0513; in test [4], 0.233; in test [5], 0.363; in [6], 0.0577. In addition, the composite z-score in test [7] is 0.377; in test [9] it was -0.52; in test [10], 0.0722. Also, in [8], the z-score is -1.48 (inactive).
Turning to `C=C(CCCC)C(=O)CC[C@@H](OC(C)=O)c1ccccc1OCCO`, the composite z-score is 0.286 in [1]; 0.844 in test [2]; -0.177 in test [3]; -0.34 in test [4]; -0.975 in test [5]; -0.52 in test [6]. Besides, the composite z-score in test [7] was -0.37; in test [9], -0.488; in [10], -0.0645. Further, the z-score in [8] is -2.26 (inactive).
